# C diff HTS – C. difficile growth inhibition; Clostridium difficile clinical isolate growth, OD600, 24 h; hits give low values; growth activity, negative = inhibition, % at 16 µg/mL (by protocol); 0.25% of 86,000 active;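 active = mean growth activity at or below -80% and every replicate also at or below -80%; inconclusive = mean at or below -80% but some replicate above -80%; inactive = mean growth activity above -80%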;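 note: 0% = DMSO wells and -100% = levofloxacin 16 µg/mL wells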
# T cruzi growth-1 – T. cruzi proliferation inhibition; T. cruzi beta-gal in NIH3T3, GalScreen luminescence, 90 h; inhibition, % at 8.34 µM; 5.9% of 77,000 active; AID 624255;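 active = mean inhibition above about 93%, with at least 55% of replicates each passing it, limit read from the data, passing the limit was not always enough; inconclusive = only one of those two conditions holds; inactive = neither condition holds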
# Pf Dd2 growth – inhibitors of Plasmodium falciparum Dd2 growth; P. falciparum Dd2 growth, SYBR Green, 72 h; hits give low values; activity change, % at 10 µM; 2.3% of 94,000 active; AID 1159554; in the data active = activity change below about -80%; inconclusive = no clear call, values can overlap the other calls
# T cruzi growth-2 – Trypanosoma cruzi proliferation inhibition; shares compounds with T cruzi growth-1; T. cruzi beta-gal in NIH3T3, GalScreen luminescence, 90 h; inhibition, % at 8.35 µM; 72% of 5,600 active; AID 651739;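 active = mean replicate inhibition above about 95% and at least 55% of replicates individually reaching it, limit read from the data; inconclusive = only one of the two criteria is met; inactive = neither criterion is met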
# T cruzi growth-3 – blocks T. cruzi growth in NIH3T3 host cells; shares compounds with T cruzi growth-1; T. cruzi beta-gal in NIH3T3, GalScreen luminescence, 90 h; inhibition, % at 2.09 µM; 21% of 5,600 active;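 active = mean inhibition above about 95%, with at least 55% of replicates also reaching it, limit read from the data; inconclusive = meets just one of the two conditions; inactive = meets neither condition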;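 note: plate controls were neutral control median for no effect and positive control median for full effect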
# 3T3 cytotox – NIH/3T3 (mouse) viability loss. shares compounds with T cruzi growth-1. NIH/3T3 viability, CellTiter-Glo ATP luminescence, 90 h. cytotoxicity (signal decrease), % at 8.35 µM. 14% of 5,600 active. AID 651742;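 active = mean signal decrease across replicates above about 35% based on untreated-well scatter, with enough replicates individually passing, limit read from the data; inconclusive = no rule stated though some were filed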;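 note: 0% = median of neutral control wells and 100% = median of positive control wells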
# NIH3T3 tox 2 – NIH/3T3 (mouse) viability loss; shares compounds with T cruzi growth-1; NIH/3T3 viability, CellTiter-Glo ATP luminescence, 90 h; inhibition, % at 24.9 µM; 56% of 5,600 active; AID 651744;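 active = mean loss of cell viability signal at or above a set limit, and enough replicates individually reaching it; inconclusive = meets only the mean limit or only the replicate share; inactive = meets neither condition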;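 note: 0% = median of neutral control wells and 100% = median of positive control wells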
# Active calls of the source: *; ? = inconclusive; . = not tested or not shown. The list is not random: actives were taken first. Their share in the collection is about 6.7%.
SMILES,C diff HTS,T cruzi growth-1,Pf Dd2 growth,T cruzi growth-2,T cruzi growth-3,3T3 cytotox,NIH3T3 tox 2
C[C@@H]1CN([C@@H](C)CO)S(=O)(=O)c2ccc(C3=CCCC3)cc2O[C@@H]1CN(C)Cc1ccccc1F,0,114*,-77,99*,110*,-4,104*
CN(C)C(=O)c1ccc(-c2ccc([C@@H]3[C@H](CO)N4CCCCN(CC5CC5)C[C@@H]34)cc2)cc1,-6,74,12,.,.,.,.
CCC(=O)Nc1ccc2c(c1)C(=O)N(C)[C@H]1CC[C@@H](CC(=O)O)O[C@H]1CO2,5,-10,16,.,.,.,.
C[C@H]1CN([C@@H](C)CO)C(=O)Cc2cc(NC(=O)c3ccncc3)ccc2O[C@H]1CN(C)C(=O)Nc1ccc(C(F)(F)F)cc1,1,21,8,.,.,.,.
COc1ccc2c3c([nH]c2c1)[C@H](CO)N(C(=O)C1CCOCC1)CC31CN(Cc2cccc(F)c2)C1,-13,.,-6,.,.,.,.
C[C@@H]1CN([C@@H](C)CO)S(=O)(=O)c2ccc(-c3ccccc3)cc2O[C@H]1CN(C)C(=O)C1CC1,-3,?,-13,78,29,38*,59*
Cc1ccc(-c2ccc([C@@H]3[C@H]4CN(C(=O)Nc5cccc(F)c5)CCCCN4[C@H]3CO)cc2)cc1,50,99*,10,100*,108*,47*,104*
C[C@H](CO)N1C[C@H](C)[C@@H](CN(C)S(=O)(=O)c2ccccc2)Oc2ccc(NC(=O)Nc3ccc(F)cc3)cc2C1=O,-3,48,2,.,.,.,.
C[C@@H]1CN([C@@H](C)CO)C(=O)Cc2cc(NS(C)(=O)=O)ccc2O[C@@H]1CN(C)C(=O)Nc1ccc(F)cc1,6,13,9,.,.,.,.
O=C(C[C@@H]1CC[C@@H]2[C@H](COC[C@H](O)CN2Cc2ccccc2)O1)N1CCOCC1,3,-15,11,.,.,.,.
COCCNC(=O)C[C@@H]1C[C@@H]2c3cc(NS(C)(=O)=O)ccc3O[C@@H]2[C@@H](CO)O1,-1,-7,12,.,.,.,.
CNC[C@@H]1Oc2ncc(C#CCC3CCCC3)cc2C(=O)N([C@H](C)CO)C[C@H]1C,4,?,-52,109*,?,-2,106*
O=C(Nc1ccccc1F)N[C@H]1CC[C@H](CCNS(=O)(=O)c2ccc(F)cc2)O[C@H]1CO,-2,.,.,.,.,.,.
COc1cccc(-c2ccc3c(c2)O[C@@H](CN(C)C(=O)C2CCC2)[C@@H](C)CN([C@@H](C)CO)S3(=O)=O)c1,-4,93,-35,.,.,.,.
C[C@@H]1CN([C@H](C)CO)C(=O)c2cc(/C=C/c3ccccc3)cnc2O[C@@H]1CN(C)Cc1ccc2c(c1)OCO2,18,86*,-59,109*,67,21,102*
CC(=O)N1[C@H](C(=O)NC2CCC2)[C@@H](CO)[C@@H]2Cn3c(ccc(-c4ccc(F)cc4)c3=O)[C@@H]21,-2,64,.,.,.,.,.
C[C@H](CO)N1C[C@H](C)[C@@H](CN(C)C(=O)CCCN(C)C)OCCCC[C@H](C)Oc2ccc(NS(=O)(=O)c3cn(C)cn3)cc2C1=O,1,8,54,.,.,.,.
C[C@H](CO)N1C[C@H](C)[C@@H](CN(C)C(=O)Nc2ccc(C(F)(F)F)cc2)Oc2ncc(-c3cccnc3)cc2C1=O,-3,33,-68,.,.,.,.
C[C@@H]1CCCCO[C@@H](CN(C)CC2CCCCC2)[C@H](C)CN([C@@H](C)CO)C(=O)c2cc(NC(=O)Cc3ccccc3)ccc2O1,31,76,-26,.,.,.,.
C[C@@H]1CN([C@H](C)CO)S(=O)(=O)c2ccc(C#Cc3ccncc3)cc2O[C@@H]1CN(C)C(=O)C1CC1,.,80,-25,.,.,.,.
CCCN1C[C@@H](C)[C@H](OC)CN(C)C(=O)c2ccc(NC(=O)c3cccc(F)c3)cc2OC[C@H]1C,.,102*,-87*,104*,63,11,37*
O=C(NC1CCCC1)N1CCCCN2[C@H](C1)[C@H](c1ccc(-c3cncnc3)cc1)[C@@H]2CO,0,?,9,107*,-13,-22,-4
CC(C)NC(=O)Nc1ccc2c(c1)CC(=O)N([C@@H](C)CO)C[C@@H](C)[C@H](CN(C)S(=O)(=O)c1ccc(Cl)cc1)O2,-3,42,-21,.,.,.,.
COC(=O)[C@@H]1N[C@@H]2c3ccc(C4=CCCCC4)c(=O)n3C[C@@H]2[C@H]1CO,-4,3,-3,.,.,.,.
Cc1ccc(S(=O)(=O)N(C)C[C@@H]2Oc3ccc(NC(=O)Cc4cn(C)c5ccccc45)cc3CC(=O)N([C@@H](C)CO)C[C@@H]2C)cc1,0,30,-77,.,.,.,.
SMILES,C diff HTS,T cruzi growth-1,Pf Dd2 growth,T cruzi growth-2,T cruzi growth-3,3T3 cytotox,NIH3T3 tox 2
Cc1ccc(S(=O)(=O)Nc2ccc3c(c2)C(=O)N([C@H](C)CO)C[C@H](C)[C@H](CN(C)S(=O)(=O)c2ccc(C)cc2)OCCCC[C@@H](C)O3)cc1,.,78,-39,.,.,.,.
C[C@@H]1CN([C@@H](C)CO)C(=O)c2cc(NC(=O)NC3CCCCC3)ccc2O[C@H]1CN(C)Cc1ccc(C(=O)O)cc1,1,.,13,.,.,.,.
C[C@@H]1CN([C@H](C)CO)C(=O)Cc2cc(NS(=O)(=O)c3ccc(Cl)cc3)ccc2O[C@H]1CN(C)Cc1ccc(Cl)c(Cl)c1,84,97*,10,108*,107*,-1,103*
OC[C@H]1[C@H](c2ccc(-c3ccccc3F)cc2)[C@@H]2CN(Cc3cncnc3)CCCCN12,-8,108*,-24,108*,87,4,36*
COc1ccc(CN2C[C@H](C)[C@H](OC)CN(C)C(=O)c3cc(NC(=O)C4CC4)ccc3OC[C@@H]2C)cc1,.,-58,-14,.,.,.,.
COc1cccc(S(=O)(=O)Nc2ccc3c(c2)[C@H]2C[C@H](CC(=O)NC4CCCCC4)O[C@H](CO)[C@H]2O3)c1,-5,124*,-37,?,-11,-3,7
COCC#Cc1cnc2c(c1)C(=O)N([C@H](C)CO)C[C@@H](C)[C@H](CN(C)S(=O)(=O)c1cn(C)cn1)O2,-7,-27,40,.,.,.,.
COc1ccc(NC(=O)N2[C@@H]3CNC[C@H]2C3c2ccc(-c3ccc(F)cc3)cc2)cc1 (stereo partly drawn),9,.,27,.,.,.,.
Cc1ccccc1S(=O)(=O)N1CC[C@@H]2[C@H](CO)N(C)c3ccc(Br)cc3[C@@H]21,3,131*,-5,107*,37,11,72*
CC(C)NC(=O)Nc1cccc2c1O[C@H](CN(C)C(=O)Nc1ccc(C(F)(F)F)cc1)[C@@H](C)CN([C@H](C)CO)C2=O,15,27,0,.,.,.,.
C[C@@H]1CN([C@H](C)CO)C(=O)CCCn2nncc2CO[C@H]1CN(C)Cc1ccc(C(=O)Nc2ccccc2N)cc1,.,109*,-21,101*,93,13,31*
CC(C)NC(=O)N(C)C[C@H]1OCCCC[C@H](C)Oc2ccc(NC(=O)c3ccccc3)cc2C(=O)N([C@H](C)CO)C[C@H]1C,21,-8,-24,.,.,.,.
Cc1ccc(-c2ccc3c(c2)O[C@@H](CN(C)Cc2ccccn2)[C@H](C)CN([C@@H](C)CO)S3(=O)=O)cc1,2,119*,-62,98*,82,64*,103*

# Screening data as filed in PubChem BioAssay.
